Assay results reported in PubChem BioAssay (Tox21).
Values joined by “and” are separate entries in the source; they are usually repeats but may differ in a detail not shown here. Equal entries are not always repeated. Records with an inconclusive call do not appear. Where a call stands in place of a potency, no number is given. A structure can be active in one record and inactive in another. Active and inactive are the calls of the source. Unless noted, calls come from the whole dose curve; as a rule, active = well fitted curve in the direction sought with a large enough effect in the repeat runs; inconclusive = weak or mixed curves; inactive = no such curve, though single readings can be large; an effect the other way counts as inactive or inconclusive.

Key:
[1] = molecular target: Luciferin 4-monooxygenase (Photinus pyralis) (UniProt P08659); assay: qHTS assay to identify small molecule inhibitors of firefly luciferase (AID 1224835); note: nearly all actives have a fitted effect of over 25% in size; note: potency is the fitted concentration of half-maximal effect
In short: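 Biochemical qHTS: compounds run as interplate titrations against purified firefly enzyme, with D-luciferin and ATP each at its KM concentration. Light output recorded by CCD imaging.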

[2] = qHTS assay to identify small molecule agonists of the constitutive androstane receptor (CAR) signaling pathway - cell viability counter screen (AID 1224836); note: nearly all actives have a fitted effect of over 45% in size; note: potency is the fitted concentration of half-maximal effect
In short: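 HepG2-CYP2B6-hCAR, 2500 cells/well, 4 h pre-incubation; cpd 15 conc + PK11195 0.75 uM final; 23 h, 37 C/5% CO2; CellTiter-Fluor, fluorescence.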

[3] = qHTS assay to identify small molecule antagonists of the constitutive androstane receptor (CAR) signaling pathway - cell viability counter screen (AID 1224837); note: nearly all actives have a fitted effect of over 45% in size; note: potency is the fitted concentration of half-maximal effect
In short: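 Cytotoxicity counter-screen: CellTiter-Fluor fluorescence after 23 h compound exposure (15-point qHTS) in double-stable HepG2-CYP2B6-hCAR cells, with 50 nM CITCO added.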

[4] = qHTS assay to identify small molecule antagonists of the estrogen related receptor signaling pathway with the pleiotropic PPARgamma coactivator (PGC) from Tox21 10K library - cell viability counter screen (AID 1224840; active = well fitted cell-killing curve with a large enough effect in the repeat runs, not every such curve was filed as active; note: nearly all actives have a fitted effect of over 40% in size; note: potency is the fitted concentration of half-maximal effect)
In short: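 Counter-screen for cytotoxicity: after 17.5 h compound exposure at 37 C, CellTiter-Fluor reagent added to PGC/ERR cells for 30 min and fluorescence read. Cells were seeded at 2,000 per well 6 h before dosing.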

[5] = qHTS assay to identify small molecule agonists of the estrogen related receptor signaling pathway with the pleiotropic PPARgamma coactivator (PGC) from Tox21 10K library (AID 1224842); note: nearly all actives have a fitted effect of over 15% in size
In short: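 PGC/ERR reporter cell line, 2,000 cells per well, incubated 6 h at 37 C before 23 nL compound in DMSO was added. After 18 h at 37 C, One-Glo luminescence read following 30 min at room temperature.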

[6] = molecular target: Thyrotropin receptor (Homo sapiens) (UniProt P16473); assay: qHTS assay to identify small molecule agonists of the thyroid stimulating hormone receptor (TSHR) signaling pathway (AID 1224843; calls by dose curve; note: nearly all actives have a fitted effect of over 45% in size)
In short: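 HEK293/TSHR, 800 cells/well; cpd 30 min RT; add cAMP-d2 + anti-cAMP-cryptate, 1 h RT; fluorescence read on plate reader. 15-pt titration, n=3.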

[7] = qHTS assay to identify small molecule agonists of the hypoxia (HIF-1) signaling pathway - cell viability counter screen (AID 1224844; calls by dose curve; note: nearly all actives have a fitted effect of over 50% in size)
In short: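 Cytotoxicity measured by CellTiter-Glo ATP luminescence in the wells also read for beta-lactamase signal. Cells were HRE-bla ME-180 (2,000/well, 0.5% dialyzed FBS), exposed to compounds for 17 h at 37C.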

[8] = qHTS assay to identify small molecule agonists of H2AX (AID 1224845; active = well fitted activation curve with a large enough effect in the signal ratio in the repeat runs, not every such curve was filed as active; the % refers to the signal ratio)
In short: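 Wild-type CHO-K1 cells, plated overnight, exposed 3hr at 37C to 15 concentrations (0.76% DMSO final). Lysed, then HTRF anti-pH2AX (S139) cryptate and anti-H2AX-d2 antibodies, 24 hr room temperature; 665/620 nm emission read.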

[9] = qHTS assay to identify small molecule agonists of the hypoxia (HIF-1) signaling pathway (AID 1224846; active = well fitted activation curve with a large enough effect in the signal ratio in the repeat runs, not every such curve was filed as active; the % refers to the signal ratio)
In short: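 Compounds added to ME-180 cells carrying hypoxia-response-element beta-lactamase reporter (0.5% dialyzed FBS, 5 h preplating), 17 h at 37C; agonist activity detected by CCF4-AM B/G FRET read-out.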

[10] = qHTS assay to identify small molecule agonists of H2AX - cell viability counter screen (AID 1224847; calls by dose curve; note: nearly all actives have a fitted effect of over 30% in size; note: potency is the fitted concentration of half-maximal effect)
In short: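 Cells plated first: CHO-K1, 1000 per well in 10% FBS medium, incubated overnight at 37C. Then 15-point compound titration added (final DMSO 0.76%) for 3 hr. Finally CellTiter-Glo added and luminescence read.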

[11] = qHTS assay to identify small molecule antagonists of the estrogen related receptor (ERR) signaling pathway from Tox21 library (AID 1224848); note: nearly all actives have a fitted effect of over 50% in size; note: potency is the fitted concentration of half-maximal effect
In short: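 Compounds dissolved in DMSO are pin-transferred onto ERR reporter cells (2,000 per well) that have settled for 6 h at 37 C. Plates then incubate 18 h at 37 C before ONE-Glo luciferase reagent and a luminescence read 30 min later.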

[12] = qHTS assay to identify small molecule agonists of the estrogen related receptor (ERR) signaling pathway from Tox21 library (AID 1224849; calls by dose curve; note: nearly all actives have a fitted effect of over 15% in size); conditions: ERR reporter cell line, ONE-Glo luciferase, 18 h
In short: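 Luminescent agonist read-out (One-Glo, 30-minute room-temperature incubation) following 18-hour compound treatment at 37 C of the ERR cell line, which had been plated 6 hours before dosing.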

[13] = qHTS RealTime-Glo MT Cell Viability Assay in HepG2 cells - 24 hour (AID 1224867); note: nearly all actives have a fitted effect of over 50% in size; note: potency is the fitted concentration of half-maximal effect
In short: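 HepG2 cells were seeded at 600 cells/well together with NanoLuc luciferase and a cell-permeant prosubstrate, preincubated 5 h at 37 C/5% CO2, then pin-dosed with compounds in DMSO. Nonlytic luminescence from viable cells was read at each time point.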

[14] = qHTS RealTime-Glo MT Cell Viability Assay in HEK293 cells - 32 hour (AID 1224868); note: nearly all actives have a fitted effect of over 50% in size; note: potency is the fitted concentration of half-maximal effect
In short: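 HEK293 cells were seeded at 600 cells/well together with NanoLuc luciferase and cell-permeant prosubstrate, preincubated 5 h at 37 C/5% CO2, then given compound in DMSO by pintool. Luminescence from viable-cell prosubstrate reduction was read repeatedly over 40 h.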

[15] = A CellTox Green Cytotoxicity Assay to monitor cytotoxicity in HEK293 cells - 0 hour (AID 1224869); note: nearly all actives have a fitted effect of over 50% in size
In short: (§1)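 Fluorescence from a DNA-binding dye excluded by viable cells was measured repeatedly in the same HEK293 wells (600 cells/well) during continuous compound exposure at 37 C. Each assay gives one read point: 0, 8, 16, 24, 32 or 40 h.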

[16] = qHTS RealTime-Glo MT Cell Viability Assay in HepG2 cells - 40 hour (AID 1224870); note: nearly all actives have a fitted effect of over 50% in size
In short: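 HepG2 cells (600/well) mixed with RealTime-Glo MT reagent, settled 5 h at 37 C/5% CO2 before compound addition. Nonlytic NanoLuc luminescence from viable-cell prosubstrate reduction read repeatedly during 40 h treatment at 37 C.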

[17] = qHTS assay to identify small molecule antagonists of the estrogen related receptor signaling pathway with the pleiotropic PPARgamma coactivator (PGC) from Tox21 10K library (AID 1224841; call rule not given here; note: potency is the fitted concentration of half-maximal effect)
In short: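 Luminescence (One-Glo, 30 min at room temperature) after 18 h compound treatment at 37 C of PGC/ERR reporter cells plated at 2,000 cells/well and settled 6 h beforehand.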

[18] = A CellTox Green Cytotoxicity Assay to monitor cytotoxicity in HEK293 cells - 40 hour (AID 1224871); note: nearly all actives have a fitted effect of over 45% in size; note: potency is the fitted concentration of half-maximal effect
In short: as §1

[19] = at 92.4 µM (top of the series) unless noted

Chain of Thyrotropin receptor (Homo sapiens) (P16473 whole entry, looked up): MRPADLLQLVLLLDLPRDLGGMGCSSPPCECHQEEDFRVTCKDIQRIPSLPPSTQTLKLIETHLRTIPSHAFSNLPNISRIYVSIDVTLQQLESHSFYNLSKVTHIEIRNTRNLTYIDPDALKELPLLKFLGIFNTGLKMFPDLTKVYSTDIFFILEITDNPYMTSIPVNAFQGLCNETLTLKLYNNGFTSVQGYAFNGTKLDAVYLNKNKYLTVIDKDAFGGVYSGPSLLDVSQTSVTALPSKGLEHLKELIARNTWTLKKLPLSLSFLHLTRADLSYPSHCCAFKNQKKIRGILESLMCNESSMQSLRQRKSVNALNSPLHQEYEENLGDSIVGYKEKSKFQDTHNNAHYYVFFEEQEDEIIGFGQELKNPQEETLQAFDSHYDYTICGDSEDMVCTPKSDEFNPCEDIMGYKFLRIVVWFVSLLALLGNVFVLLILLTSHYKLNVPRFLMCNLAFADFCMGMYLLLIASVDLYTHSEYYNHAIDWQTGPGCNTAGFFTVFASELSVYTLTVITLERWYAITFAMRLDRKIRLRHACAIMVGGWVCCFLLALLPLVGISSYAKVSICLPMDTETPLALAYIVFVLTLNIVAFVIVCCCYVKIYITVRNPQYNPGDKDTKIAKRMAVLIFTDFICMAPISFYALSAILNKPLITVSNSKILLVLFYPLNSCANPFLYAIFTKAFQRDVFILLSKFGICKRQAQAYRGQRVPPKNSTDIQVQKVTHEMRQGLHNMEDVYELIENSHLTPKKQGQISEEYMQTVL
Chain of Luciferin 4-monooxygenase (Photinus pyralis) (P08659 whole entry, looked up): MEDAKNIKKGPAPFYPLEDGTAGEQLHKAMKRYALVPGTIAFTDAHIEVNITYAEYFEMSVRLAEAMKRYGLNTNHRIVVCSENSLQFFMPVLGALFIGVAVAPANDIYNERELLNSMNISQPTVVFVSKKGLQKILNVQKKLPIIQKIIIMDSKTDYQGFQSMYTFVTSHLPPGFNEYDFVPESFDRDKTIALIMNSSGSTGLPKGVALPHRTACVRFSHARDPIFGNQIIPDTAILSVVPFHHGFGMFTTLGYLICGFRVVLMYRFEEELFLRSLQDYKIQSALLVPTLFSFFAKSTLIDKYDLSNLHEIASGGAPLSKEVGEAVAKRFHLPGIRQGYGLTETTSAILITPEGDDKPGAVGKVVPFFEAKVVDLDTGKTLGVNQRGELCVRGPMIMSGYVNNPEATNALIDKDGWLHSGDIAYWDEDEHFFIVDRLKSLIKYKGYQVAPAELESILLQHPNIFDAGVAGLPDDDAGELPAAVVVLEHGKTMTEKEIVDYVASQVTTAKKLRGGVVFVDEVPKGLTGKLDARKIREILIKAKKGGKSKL

CC(C)C(=O)Cl
Potency [1]: inactive
Potency [2]: inactive
Potency [3]: inactive
Potency [4]: inactive
Potency [5]: inactive
Potency [6]: inactive
Potency [7]: inactive
Potency [8]: inactive
outcome [9]: inactive
Potency [10]: inactive
Potency [11]: inactive
activity change, positive = activation [12, 19]: -0.166% (inactive)
Potency [13]: inactive
Potency [14]: inactive
Potency [15]: inactive
Potency [16]: inactive

CCc1ccccc1C
Potency [1]: inactive
Potency [2]: inactive
Potency [3]: inactive
Potency [4]: inactive
Potency [17]: inactive
Potency [5]: inactive
Potency [6]: inactive
Potency [7]: inactive
Potency [8]: inactive
outcome [9]: inactive
Potency [10]: inactive
Potency [11]: inactive
activity change, positive = activation [12, 19]: 0.837% (inactive)
Potency [13]: inactive
Potency [14]: inactive
Potency [15]: inactive
Potency [16]: inactive
Potency [18]: inactive

C=CC(=O)N(C)C
Potency [1]: inactive
Potency [2]: inactive
Potency [3]: inactive
Potency [4]: inactive
Potency [17]: 27.3 µM (active)
Potency [5]: inactive
Potency [6]: inactive
Potency [7]: inactive
Potency [8]: inactive
outcome [9]: inactive
Potency [10]: inactive
Potency [11]: inactive
activity change, positive = activation [12, 19]: -4.19% (inactive)
Potency [13]: inactive
Potency [14]: inactive
Potency [15]: inactive
Potency [18]: inactive

CCN(CC)C(=S)[S-].CCN(CC)C(=S)[S-].[Zn+2]
Potency [1]: 35.3 µM (active)
Potency [2]: 3.04 µM (active)
Potency [3]: 1.36 µM (active)
Potency [4]: 2.41 µM (active)
Potency [6]: inactive
Potency [10]: 50 µM (active)
Potency [13]: 13.7 µM (active)
Potency [14]: 4.86 µM (active)
Potency [15]: inactive
Potency [18]: 5.45 µM (active)

CC(C)CC(C)N (configuration not stated)
Potency [1]: inactive
Potency [2]: inactive
Potency [3]: inactive
Potency [4]: inactive
Potency [17]: inactive
Potency [5]: inactive
Potency [6]: inactive
Potency [7]: inactive
Potency [8]: inactive
outcome [9]: inactive
Potency [10]: inactive
Potency [11]: inactive
activity change, positive = activation [12, 19]: 0.671% (inactive)
Potency [13]: inactive
Potency [14]: inactive
Potency [15]: inactive
Potency [16]: inactive
Potency [18]: inactive

COc1ccc(N)cc1N
Potency [1]: 41.2 µM (active)
Potency [2]: 63.1 µM (active)
Potency [3]: 70.8 µM (active)
Potency [4]: 28.2 µM (active) and inactive
Potency [5]: inactive
Potency [7]: inactive
outcome [9]: inactive
Potency [10]: 41.4 µM (active) and 54.4 µM (active)
Potency [11]: 63.1 µM (active) and 14.7 µM (active)
activity change, positive = activation ([12]; at 42.5 µM (top of the series)): -34.8% (inactive)
activity change, positive = activation ([12]; at 92.4 µM (top of the series)): -69.2% (inactive)
Potency [13]: inactive
Potency [14]: 45 µM (active)
Potency [15]: inactive
Potency [16]: inactive

CN(CCCC(O)c1cccnc1)N=O (configuration not stated)
Potency [1]: inactive
Potency [2]: inactive
Potency [3]: inactive
Potency [4]: inactive
Potency [6]: inactive
Potency [7]: inactive
Potency [8]: inactive
outcome [9]: inactive
Potency [10]: inactive
Potency [13]: inactive
Potency [14]: inactive
Potency [15]: inactive
Potency [18]: inactive
